# Screening data: PubChem BioAssay, National Center for Advancing Translational Sciences (NCATS)
# Pf growth 48h: P. falciparum growth inhibition at 48 hours (one generation); Potency, µM (titrated, usually from 28.7 µM), for inactives: at the highest dose activity change, negative = inhibition, most hits filed as inhibitors; actives 5.9% (n = 310,000); P. falciparum luciferase growth in erythrocytes, 48 h; note: potency is the fitted concentration of half-maximal effect; % is set by controls: 0 for no effect and ±100 for the full control effect
#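 Luminescence readout; reporter = integrated firefly luciferase in P. falciparum. RBC culture at 2% hematocrit, 0.1% parasitemia final, 37 C/5% CO2; decreased signal taken as growth inhibition.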
# Pf growth 96h: P. falciparum growth inhibition at 96 hour, primary screen for plastid delayed-death inhibitors | Potency, µM (highest dose often 28.7 µM), for the others: at the highest dose activity change, negative = inhibition, most hits filed as inhibitors | P. falciparum luciferase reporter growth, 96 h | actives 6.9% (n = 320,000); note: potency is the fitted concentration of half-maximal effect; % is set by controls: 0 for no effect and ±100 for the full control effect
#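 96 h incubation, 37 C, 5% CO2, of luciferase-reporter P. falciparum-infected RBCs (2% hematocrit, 0.05% parasitemia final) with test compounds; endpoint luminescence.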
# NS1 inh: blocks influenza NS1 protein function; Potency, µM (highest dose often 46.1 µM), for inactives: at the highest dose activity, positive = more growth; actives 0.4% (n = 270,000); calls by dose curve; note: potency is the fitted concentration of half-maximal effect; actives are rising curves; nearly all actives have a fitted effect of over 50% in size
#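 Growth recovery, yeast-based: influenza A NS1 expressed in S. cerevisiae causes slow growth, and suppressors are detected by OD600. The parent strain without NS1 is used as positive control.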
# Giardia FBPA inh: blocks Giardia fructose-bisphosphate aldolase activity; A8B2U2; purified Giardia FBPA; Potency, µM (top dose mostly 59.6 µM), for the others: at the highest dose activity, negative = inhibition, hits mostly inhibitors; actives 0.71% (n = 290,000); note: potency is the fitted concentration of half-maximal effect; % is set by controls: 0 for no effect and ±100 for the full control effect; nearly all actives have a fitted effect of over 55% in size
# Target sequence (A8B2U2 whole entry, looked up): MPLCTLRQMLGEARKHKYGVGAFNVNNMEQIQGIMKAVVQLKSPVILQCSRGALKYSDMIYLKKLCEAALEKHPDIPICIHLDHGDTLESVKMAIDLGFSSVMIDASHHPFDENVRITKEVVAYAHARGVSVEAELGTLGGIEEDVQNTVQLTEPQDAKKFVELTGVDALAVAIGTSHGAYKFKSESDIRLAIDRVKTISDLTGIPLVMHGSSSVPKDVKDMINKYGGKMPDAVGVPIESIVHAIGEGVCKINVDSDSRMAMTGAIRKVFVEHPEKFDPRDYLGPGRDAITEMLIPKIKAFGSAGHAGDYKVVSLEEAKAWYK
#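 Giardia FBPA (40 nM reagent) was preincubated 10 min at RT with compound (up to 57.5 uM final), then substrate plus GAPDH/TPI/NAD/arsenate coupling system with diaphorase/resazurin was added; resorufin fluorescence (525/598 nm) was read after 20 min.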
# Shiga inhibitor: inhibitors of Shiga toxin in Vero cells | actives 9.2% (n = 290,000) | Vero cells, Shiga toxin protein synthesis inhibition reporter | AID 2315 | inhibition, % at 38.7 µM; in the data active = inhibition mostly above about 28%, no sharp cut-off; inactive = mostly below about 43%; note: 0% is about no effect
# CHX counter: counter-screen hit for Shiga toxin inhibitors, cycloheximide; cell reporter, cycloheximide protein synthesis inhibition counterscreen; max response, %; actives 12% (n = 300,000); AID 2314; in the data active = max response mostly above about 13%, no sharp cut-off; inactive = mostly below about 14%; note: read at 38.3 µM for the half of the compounds with a filed dose; 0% is about no effect
# * = called active by the depositor; i = inactive; ? = inconclusive; · = no result shown; ! = not confirmed by another sample; [ ] = another dose, or the depositor's remark. The list is not random: actives were taken first. Their share in the collection is about 21%. Unless noted, calls come from the whole dose curve; as a rule, active = well fitted curve in the direction sought with a large enough effect; inconclusive = small, poorly fitted or top-dose-only effect, or another doubt; inactive = no such curve, though single readings can be large; an effect the other way counts as inactive or inconclusive.
SMILES,Pf growth 48h,Pf growth 96h,NS1 inh,Giardia FBPA inh,Shiga inhibitor,CHX counter
CC[N+](CC)(CCNC(=O)C(=O)NCC[N+](CC)(CC)Cc1ccccc1Cl)Cc1ccccc1Cl,?,6µM*,·,6%,·,·
O=C1c2ccccc2C2(c3cc(C(F)(F)F)cc(C(F)(F)F)c3)NCCN12 (stereo unspecified),?,?,10%,6%,-5,-7
O=C(CN1CCc2ccccc2C1)Nc1ccc(OC(F)(F)F)cc1,36%,-1%,1%,-2%,6,-3
COc1ccc(OC)c(NC(=S)N2CCN(Cc3ccccc3)CC2)c1,-1%,18%,1%,-7%,-8,1
Cc1sc2nc(CN3CCCCC3)nc(Cl)c2c1C,6%,?,4%,-9%,14,15*
O=C(O)CCC(=O)N1N=C(c2c(-c3ccccc3)c3cc(Cl)ccc3[nH]c2=O)CC1c1ccco1 (stereo unspecified),?,?,?,14%,-9,2
CCc1cc2c(nc1CC)CCN(CC/C(C)=N/O[C@@H](C)CN1CCCc3nc(C)c(C)cc31)C2,·,·,·,-2%[12.9 µM],·,·
CCC1CCCCN1CCCNC(=O)c1ccc2nc(N3CCC(C)CC3)sc2c1 (stereo unspecified),?,?,3%,-6%,90*,29*
COc1ccc(C)cc1NC(=O)CN1CCN(S(=O)(=O)c2ccc(Cl)cc2)CC1,12µM*,?,-36%,-7%,-8,-1
Cc1occc1C(=O)Nc1nnc(C(F)(F)F)s1,8%,·,-55%,-12%,5,8
Cc1ccc(SC[C@H](Cc2ccccc2)N2CC[C@@H](NC(=O)OCc3ccccc3)CCC2=O)cc1,?,8.3µM*,-6%,16%,-10,2
O=C(NCc1ccco1)Nc1ccc(Br)cc1,46%,11%,-35%,-1%,66*,21
O=C(NCCN1CCOCC1)c1cc(-c2cccs2)on1,62%,9.3µM*,3%,0%,57*,20*
O=C1C2C3CCC(C3)C2C(=O)N1Cc1ccco1 (stereo unspecified),13%,89%,15%,3%,7,-1
CN1[C@H](Cc2ccccc2)C=C[C@]1(C)C(=O)NCC1CC1,·,·,·,-24%,·,·
COc1ccc(N(C(C)C(=O)N2CCC(Cc3ccccc3)CC2)S(C)(=O)=O)cc1 (stereo unspecified),?,6%,5%,-6%,20,9
CN(C)c1cccc2c1c(NC(=O)c1ccc(Cl)cc1)nn2C,-13%,?,-7%,18µM*,12,1
CC(C)C[C@H](CO)Nc1nc(Nc2cccc(Cl)c2)c2ncn(C(C)C)c2n1,?,?,-2%,-7%,42*,23*
NC(=O)c1cnn(-c2cc(Oc3ccccc3)ncn2)c1N,86%,80%,-3%,1%,59,47*
COc1ccc(CNC(=S)N2CCN(S(=O)(=O)c3cccc(F)c3)CC2)cc1,?,3.3µM*,-4%,2%,2,-3
Cc1ccc(S(=O)(=O)N(CC#N)CC#N)cc1,16%,261%,5%,1%,-11,-2
O=C(COC(=O)c1cc(=O)[nH]c2ccccc12)Nc1nc(-c2ccccc2)cs1,46%,58%,-1%,2%,0,12
COc1ccc(C2=NN(c3ccc(C(=O)O)cc3)C(c3ccc(OC)c(OC)c3)C2)cc1 (stereo unspecified),70%,52%,19%,·,53*,39*
CC(C)(C)c1ccc(C(O)CCCN2CCC(C(O)(c3ccccc3)c3ccccc3)CC2)cc1 (stereo unspecified),?,12µM*,4%,1%,12,5
CCOCCCn1c(=S)[nH]c2cc(C(=O)N3CCN(c4ccccc4)CC3)ccc2c1=O,19%,15µM*,6%,-10%,-6,-3
SMILES,Pf growth 48h,Pf growth 96h,NS1 inh,Giardia FBPA inh,Shiga inhibitor,CHX counter
Cc1ccc(OCc2nnc(NC(=O)c3ccco3)s2)c(C)c1,-3%,1.9µM*,-8%,4%,-14,-3
COc1ccc(Nc2nc(-c3ccc4c(c3)NC(=O)CO4)cs2)cc1,?,?,·,-22%,128*,27*
CCOC(=O)c1cc(-c2ccccc2)n(CCC(=O)NC(C)CC)c1C (stereo unspecified),?,4.1µM*,-13%,0%,-11,-2
Cc1ccccc1Nc1nc(-c2sc(NC(=O)c3cccc(Cl)c3)nc2C)cs1,?,?,21%,-17%,44,19*
CC(C)c1ccc(S(=O)(=O)N2CCN(C(=O)C3CCN(C(=O)c4ccc(F)cc4)CC3)CC2)cc1,?,?,-6%,·,4,2
Cc1ccccc1C1c2[nH]c3ccccc3c2C[C@H]2C(=O)N(c3ccccc3C(=O)NCCCN3CCOCC3)C(=O)N12 (stereo partly specified),?,12µM*,-3%,21%,-1,-2
COc1ccc(NC(=O)NCc2ccco2)cc1OC,-11%,-2%,-5%,5%,20,-2
O=C(NC(=S)Nc1ccc2c(c1)OCCO2)c1ccco1,0%,179%,0%,?,100*,46*
Cc1noc(C)c1C(=O)Nc1cccc2ncccc12,3%,19%,-1%,1%,-17,-5
CN(C(=O)c1ccco1)c1nc(-c2ccccc2)cs1,276%,?,-6%,-4%,36*,38*
Cc1ccc(N(C)S(=O)(=O)c2c[nH]c3ccc([N+](=O)[O-])cc23)cc1,10%,56%,5%,·,-5,-8
CCCN1C(=O)/C(=C/c2ccc(C)o2)NC1=S,-7%,?,·,?,30,16
O=S1(=O)C=C(Sc2nc3cc(Cl)ccc3o2)c2ccccc21,?,19%,9%,0%,40,18*
CCCCCc1c(O)nc(SCC(=O)NCC2CCCO2)[nH]c1=O (stereo unspecified),4%,0.47µM*,1%,3%,-5,-3
COc1ccccc1N1CCN(C(=O)c2cc(S(=O)(=O)N3CCOCC3)ccc2C)CC1,?,-7%,·,·,·,·
Cn1cccc1Cc1nnc(SCC(=O)N2CCCC2)n1CCc1ccccc1,·,?,?,2%,-8,-3
CCOc1ccc(S(=O)(=O)N2CCN(C(=S)NCc3ccccc3)CC2)cc1,2.3µM*,2.1µM*,3%,-5%,-10,1
O=C(NCc1ccccc1)Nc1cccn(Cc2ccc(Cl)cc2)c1=O,26%,46%,-1%,-9%,-9,11
Cc1cccc(CN2CC34C=CC(CC3S2(=O)=O)O4)c1 (stereo unspecified),·,·,·,8%,38,27
CCC(C)Sc1ccc([C@H]2N[C@@](C)(C(=O)OC)[C@H]3C(=O)N(C)C(=O)[C@@H]23)cc1OC (stereo partly specified),?,4%,·,·,·,·
COc1ccc(OCCCn2c(=O)oc3ccccc32)cc1,-29%,-16%,-4%,0%,-6,19*
CCCOc1cccc(C(=O)NCCNC(=O)c2cnccn2)c1,2%,34%,-4%,-6%,-5,-6
